Measured values as given in the supplement of paper PMC7156485.
Values without a mark were called inactive.

Tested on: TDF
Assay: H1.0 immunofluorescence intensity relative to DMSO (% of DMSO); higher = stronger H1.0 induction, active = 120 or more
Conditions: concentration: 10 µM; 24 h
Outline: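 After 24 h at 37 °C with compounds at 10 µM, in triplicate, HCC1569 and TDF cells were fixed with 3.7% formaldehyde. Immunostaining used a rabbit anti-H1.0 antibody and an AlexaFluor 647 secondary, with DAPI, and six fields per well were imaged at ×10. H1.0 nuclear intensity or cell number is presented as percent of the plate control, from the median of replicates, with HCC1569 values smoothed for positional effects.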
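Further: TDF is a line of transformed human dermal fibroblasts of mesenchymal origin.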

**Q.** How did the H1.0 immunofluorescence intensity turn out when `O=C(Nc1ccccc1)c1cc([N+](=O)[O-])ccc1Cl` was run?
**A.** The H1.0 immunofluorescence intensity was 100.

**Q.** Which H1.0 immunofluorescence intensity does the source give for `N#CC(=Cc1ccc(O)c(O)c1)C(=O)NCc1ccccc1` here?
**A.** The H1.0 immunofluorescence intensity was 91.1.

**Q.** Which H1.0 immunofluorescence intensity does the source give for `Cc1cccc(C=Cc2ccccc2)n1` here?
**A.** Its H1.0 immunofluorescence intensity is 96.7.

**Q.** `CC(C)[N+](C)(CCOC(=O)C1c2ccccc2Oc2ccccc21)C(C)C.[Br-]` [Propantheline bromide] was tested. Which H1.0 immunofluorescence intensity did it give?
**A.** The H1.0 immunofluorescence intensity was 95.1.

**Q.** With `CC(C)(S)[C@H](N)C(=O)O` [L-Penicillamine] as the molecule, how does the H1.0 immunofluorescence intensity read?
**A.** The H1.0 immunofluorescence intensity was 98.5.

**Q.** For `CCCCCCCCCCCCCCCC(=O)OC(CC(=O)O)C[N+](C)(C)C.[Cl-]` (racemic) [Palmitoyl-DL-Carnitine chloride], which H1.0 immunofluorescence intensity is on record?
**A.** Its H1.0 immunofluorescence intensity is 104.

**Q.** With `O=C(OC1Cc2c(O)cc(O)cc2OC1c1cc(O)c(O)c(O)c1)c1cc(O)c(O)c(O)c1` (configuration not stated) [Epigallocatechin gallate] as the molecule, how does the H1.0 immunofluorescence intensity read?
**A.** Its H1.0 immunofluorescence intensity is 94.8.

**Q.** How did the H1.0 immunofluorescence intensity turn out when `Cl.Clc1ccc2nsnc2c1NC1=NCCN1` [Tizanidine.HCl] was run?
**A.** The H1.0 immunofluorescence intensity was 104.

**Q.** Which H1.0 immunofluorescence intensity does the source give for `FC(F)(F)c1cc(NC(=S)Nc2ccc(Br)cc2-c2nn[nH]n2)cc(C(F)(F)F)c1` here?
**A.** The H1.0 immunofluorescence intensity was 90.2.

**Q.** For `Oc1cc(O)c2c(c1)OC(c1ccc(O)c(O)c1)C(O)C2` (single isomer, unassigned; (+)) [(+)-Catechine], which H1.0 immunofluorescence intensity is on record?
**A.** The H1.0 immunofluorescence intensity was 91.8.

**Q.** `Br.Br.N=C(N)SCCc1cccc(CCSC(=N)N)c1` [1,3-PBIT dihydrobromide] was tested. Which H1.0 immunofluorescence intensity did it give?
**A.** The H1.0 immunofluorescence intensity was 97.4.

**Q.** How did the H1.0 immunofluorescence intensity turn out when `CC=C1C2C=C(C)CC1(N)c1ccc(=O)[nH]c1C2` (single isomer, unassigned; (-)) [(-)-Huperazine] was run?
**A.** Its H1.0 immunofluorescence intensity is 98.9.
